Assay results as given in PubChem BioAssay (EPA / NIEHS).
Active and inactive are the calls of the source. The calls were made as follows: active = hit-call score of the fitted dose curve at least 0.9, where 1 is the maximum; inactive = score below 0.9.

Tests used:
[1] = ATG_CRE_CIS: Attagene CIS-FACTORIAL HepG2 Assay for human cAMP Responsive Element (CRE) binding protein 3 (AID 2282926); details: HepG2 CRE cis-reporter, Attagene multiplexed mRNA; actives raise or lower the signal
In short: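 Readout: fluorescently labelled reporter transcripts resolved by capillary electrophoresis after RT-PCR, taken 24 h post-dosing in transfected HepG2. Endogenous transcription factor activity drives each cis-element reporter; gain or loss of signal fitted relative to DMSO control.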

[2] = biological target: CCAAT/enhancer-binding protein beta (Homo sapiens) (UniProt P17676); experiment: ATG_C_EBP_CIS: Attagene CIS-FACTORIAL HepG2 Assay for human CCAAT/Enhancer Binding Protein (C/EBP) beta (AID 2282927); details: HepG2 Attagene cis-factorial transcription factor reporter; actives raise or lower the signal
In short: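 HepG2 transiently transfected with multiplexed reporter units under cis-regulatory promoters reporting endogenous C/EBPb activity. After 24 h exposure, reporter mRNA assayed by RT-PCR, fluorescent labelling, HpaI digestion and capillary electrophoresis; bidirectional fitting versus DMSO.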

[3] = ATG_CMV_CIS: Attagene CIS-FACTORIAL HepG2 Assay for human CMV (Internal Marker) (AID 2282928); details: HepG2 CMV promoter reporter, transcription factor profiling; actives raise or lower the signal;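 also: endpoint acts as a background internal control marker rather than a target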
In short: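 Fluorescence intensity of RT-PCR-derived reporter fragments, resolved by capillary electrophoresis, gives the signal. HepG2 liver cells bearing transfected cis-element reporters were treated 24 h; activity in either direction was fit relative to DMSO-treated controls.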

[4] = ATG_AP_2_CIS: Attagene CIS-FACTORIAL HepG2 Assay for human Activator Protein 2 (AP-2) (AID 2282932); details: HepG2 AP-2 cis-reporter, Attagene transcription factor profiling; actives raise or lower the signal
In short: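 Liver-derived HepG2 line, cis-reporter system measuring endogenous factors; 24 h dosing; reporter mRNA detected by fluorescent RT-PCR and capillary electrophoresis.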

[5] = ATG_BRE_CIS: Attagene CIS-FACTORIAL HepG2 Assay for human Bone Morphogenetic Protein (BMP) Response Element (BRE) (AID 2282933); details: HepG2 BMP response element reporter, Attagene transcription factor profiling; actives raise or lower the signal
In short: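 A HepG2 multiplex reporter system measured inducible reporter mRNA 24 h post-dosing. Detection: RT-PCR, 6-FAM primer extension, HpaI digestion, capillary electrophoresis. Activity fitted bidirectionally relative to DMSO.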

[6] = biological target: Transcription factor E2F1 (Homo sapiens) (UniProt Q01094); experiment: ATG_E2F_CIS: Attagene CIS-FACTORIAL HepG2 Assay for human E2F Transcription Factor 1 (AID 2282935); details: HepG2 Attagene cis-reporter, E2F reporter RNA transcripts; actives raise or lower the signal
In short: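 Liver-derived HepG2 cells expressing transfected promoter-driven reporter units received test chemical for 24 hours. Signal gains or losses were fitted bidirectionally against DMSO.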

[7] = ATG_E_Box_CIS: Attagene CIS-FACTORIAL HepG2 Assay for human Enhancer Box (E-box) (AID 2282936); details: HepG2 E-box cis-reporter transcription, actives raise or lower the signal
In short: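 In this cell-based setup, HepG2 cells bearing transfected promoter-driven reporter units were exposed to chemicals for 24 h; reporter transcripts were amplified, 6-FAM-labelled, cut with HpaI and sized by capillary electrophoresis.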

[8] = ATG_M_61_CIS: Attagene CIS-FACTORIAL HepG2 Assay for M61 Transcription Factor (Internal Marker) (AID 2282937); details: HepG2 Attagene CIS-FACTORIAL M61 internal marker reporter; actives raise or lower the signal
In short: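 Endogenous transcription factor activity in HepG2 is read through transiently transfected cis-element reporter units. After 24 h dosing, RNA undergoes reverse transcription, PCR and primer extension with 6-FAM before capillary electrophoresis; DMSO-referenced bidirectional fit.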

[9] = ATG_EGR_CIS: Attagene CIS-FACTORIAL HepG2 Assay for human Early Growth Response 1 (EGR1) (AID 2282938); details: HepG2 Attagene CIS-FACTORIAL EGR reporter mRNA; actives raise or lower the signal
In short: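 Activity is taken as induction or loss of reporter mRNA versus DMSO, fitted bidirectionally. Transcripts from cis-regulated reporter units in transiently transfected HepG2 were measured after 24 h by RT-PCR with capillary electrophoresis.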

[10] = ATG_Ets_CIS: Attagene CIS-FACTORIAL HepG2 Assay for human Erythroblast Transformation Specific (ETS) (AID 2282941); details: HepG2 ETS cis-reporter transcription, actives raise or lower the signal
In short: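 Multiplexed reporter transcript profiling: HepG2, 24 h treatment, total RNA to cDNA, PCR, 6-FAM labelling, HpaI cut, capillary electrophoresis. Gain- or loss-of-signal fitted against DMSO.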

[11] = ATG_FoxO_CIS: Attagene CIS-FACTORIAL HepG2 Assay for human Forkhead box O (FoxO) (AID 2282943); details: HepG2 Attagene cis-reporter, FoxO element, mRNA; actives raise or lower the signal
In short: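 HepG2 cells transiently transfected with cis-element-driven reporter units report endogenous FoxO activity. After 24 h chemical exposure, reporter mRNA quantified by RT-PCR, fluorescent labeling, HpaI digestion and capillary electrophoresis; bidirectional fit versus DMSO.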

[12] = ATG_GLI_CIS: Attagene CIS-FACTORIAL HepG2 Assay for human Zinc Finger Protein GLI1 (AID 2282945); details: HepG2, Attagene cis-factorial reporter mRNA, GLI element; actives raise or lower the signal
In short: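 Transiently transfected HepG2 cells report endogenous transcription factor activity via cis-element-driven reporter units. After 24 h compound exposure, reporter mRNA was measured by RT-PCR with capillary electrophoresis; bidirectional fitting against DMSO baseline.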

[13] = ATG_ISRE_CIS: Attagene CIS-FACTORIAL HepG2 Assay for human Interferon Regulatory Factor 1 (IRF1) binding to an Interferon-Stimulated Response Element (ISRE) (AID 2282948); details: HepG2 ISRE cis-reporter (Attagene), mRNA transcription readout; actives raise or lower the signal
In short: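 Signal reflects induction or loss of ISRE-linked reporter mRNA in transiently transfected HepG2 cells after a 24 h treatment, detected by fluorescent RT-PCR fragments on capillary electrophoresis and normalised to DMSO.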

[14] = ATG_M_32_CIS: Attagene CIS-FACTORIAL HepG2 Assay for M32 Transcription Factor (Internal Marker) (AID 2282949); details: HepG2 Attagene cis-factorial M32 reporter, mRNA; actives raise or lower the signal;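 also: background control marker of the multiplexed CIS panel rather than a real target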
In short: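 HepG2 human liver cells transiently transfected with cis-promoter-driven multiple reporter transcription units, dosed 24 h. Reporter mRNA quantified by RT-PCR, FAM-labelled primer extension, HpaI digest and capillary electrophoresis; bidirectional fit versus DMSO baseline.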

[15] = ATG_M_06_CIS: Attagene CIS-FACTORIAL HepG2 Assay for M06 Transcription Factor (Internal Marker) (AID 2282950); details: HepG2 Attagene CIS-FACTORIAL M06 internal marker reporter; actives raise or lower the signal
In short: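 Cells (HepG2, transiently carrying cis-driven reporter units) receive chemical for 24 h before RNA isolation. Reporter cDNA is PCR-amplified, FAM-labelled by primer extension, HpaI-digested and sized on a capillary analyser.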

[16] = ATG_MRE_CIS: Attagene CIS-FACTORIAL HepG2 Assay for human Metal Responsive Element (MRE) (AID 2282954); details: HepG2 MRE cis-reporter transcription, Attagene multiplex; actives raise or lower the signal
In short: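 Measured here is mRNA induction from an MRE cis-element reporter in HepG2 after 24 h, quantified by fluorescence of labelled RT-PCR products on capillary electrophoresis; gain- and loss-of-signal fits use DMSO as baseline.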

[17] = ATG_PXRE_CIS: Attagene CIS-FACTORIAL HepG2 Assay for human Pregnane X Receptor Element (PXRE) (AID 2282957); details: HepG2 Attagene CIS-FACTORIAL PXRE reporter, mRNA; actives raise or lower the signal
In short: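 Read-out: fluorescence of reporter-specific RT-PCR products resolved by capillary electrophoresis, fitted bidirectionally relative to DMSO. Human HepG2 liver cells carried transfected cis-promoter reporter units and were exposed to chemicals for 24 h.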

[18] = ATG_Sox_CIS: Attagene CIS-FACTORIAL HepG2 Assay for human SRY-box transcription factor (SOX) (AID 2282960); details: HepG2 Attagene cis-factorial SOX reporter, mRNA; actives raise or lower the signal
In short: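 Measures mRNA induction of a SOX1-associated reporter in HepG2 after 24 h dosing. Fluorescently labelled RT-PCR fragments are separated by capillary electrophoresis, and gain or loss relative to DMSO control is fitted.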

[19] = biological target: Transcription factor Sp1 (Homo sapiens) (UniProt P08047); experiment: ATG_Sp1_CIS: Attagene CIS-FACTORIAL HepG2 Assay for human Specificity Protein 1 (Sp1) (AID 2282961); details: HepG2 Sp1 cis-reporter transcription, actives raise or lower the signal
In short: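 Cells: HepG2, transiently transfected with cis-regulated multiplexed reporters. Exposure: 24 h. Detection: reporter transcripts amplified, fluorescently labeled, restriction-digested and sized by capillary electrophoresis. Analysis: bidirectional fit relative to DMSO.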

[20] = ATG_SREBP_CIS: Attagene CIS-FACTORIAL HepG2 Assay for human Sterol Regulatory Element Binding (SREBP) (AID 2282962); details: HepG2 Attagene cis-factorial SREBP reporter, mRNA; actives raise or lower the signal
In short: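 Values derive from bidirectional curve fitting with DMSO as baseline. The underlying measurement is reporter mRNA from cis-element-regulated units in transiently transfected HepG2, quantified by RT-PCR and capillary electrophoresis after 24 h exposure.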

Measured: AC50

Sequence of Transcription factor Sp1 (Homo sapiens) (P08047 whole entry, looked up): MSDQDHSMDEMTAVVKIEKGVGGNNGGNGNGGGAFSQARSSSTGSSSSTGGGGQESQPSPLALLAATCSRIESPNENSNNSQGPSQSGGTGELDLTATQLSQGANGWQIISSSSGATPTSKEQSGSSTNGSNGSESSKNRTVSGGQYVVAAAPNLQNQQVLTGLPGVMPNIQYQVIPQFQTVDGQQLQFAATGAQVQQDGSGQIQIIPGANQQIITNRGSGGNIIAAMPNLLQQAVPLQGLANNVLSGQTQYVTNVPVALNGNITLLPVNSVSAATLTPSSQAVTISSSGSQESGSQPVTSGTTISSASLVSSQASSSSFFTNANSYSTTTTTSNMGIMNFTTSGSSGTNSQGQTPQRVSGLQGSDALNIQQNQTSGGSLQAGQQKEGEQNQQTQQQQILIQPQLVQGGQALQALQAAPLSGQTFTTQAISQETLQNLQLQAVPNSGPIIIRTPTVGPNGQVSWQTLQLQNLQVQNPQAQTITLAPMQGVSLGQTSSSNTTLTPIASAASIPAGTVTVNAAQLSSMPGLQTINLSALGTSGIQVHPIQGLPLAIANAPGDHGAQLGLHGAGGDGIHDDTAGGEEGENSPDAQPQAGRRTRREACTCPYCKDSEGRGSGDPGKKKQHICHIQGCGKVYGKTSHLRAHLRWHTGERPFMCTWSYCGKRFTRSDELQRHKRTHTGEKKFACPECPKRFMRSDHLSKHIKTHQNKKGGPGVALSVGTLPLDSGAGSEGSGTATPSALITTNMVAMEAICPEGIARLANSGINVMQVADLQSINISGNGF
Sequence of CCAAT/enhancer-binding protein beta (Homo sapiens) (P17676 whole entry, looked up): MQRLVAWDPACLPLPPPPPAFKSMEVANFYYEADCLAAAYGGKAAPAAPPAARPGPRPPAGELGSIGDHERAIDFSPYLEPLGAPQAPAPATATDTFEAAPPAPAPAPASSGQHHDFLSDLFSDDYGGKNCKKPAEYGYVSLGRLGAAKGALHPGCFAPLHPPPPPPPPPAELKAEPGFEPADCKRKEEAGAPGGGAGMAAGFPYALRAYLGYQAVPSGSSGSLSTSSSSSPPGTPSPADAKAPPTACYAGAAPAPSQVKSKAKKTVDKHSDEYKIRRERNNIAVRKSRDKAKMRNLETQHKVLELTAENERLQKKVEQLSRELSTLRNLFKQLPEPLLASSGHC
Sequence of Transcription factor E2F1 (Homo sapiens) (Q01094 whole entry, looked up): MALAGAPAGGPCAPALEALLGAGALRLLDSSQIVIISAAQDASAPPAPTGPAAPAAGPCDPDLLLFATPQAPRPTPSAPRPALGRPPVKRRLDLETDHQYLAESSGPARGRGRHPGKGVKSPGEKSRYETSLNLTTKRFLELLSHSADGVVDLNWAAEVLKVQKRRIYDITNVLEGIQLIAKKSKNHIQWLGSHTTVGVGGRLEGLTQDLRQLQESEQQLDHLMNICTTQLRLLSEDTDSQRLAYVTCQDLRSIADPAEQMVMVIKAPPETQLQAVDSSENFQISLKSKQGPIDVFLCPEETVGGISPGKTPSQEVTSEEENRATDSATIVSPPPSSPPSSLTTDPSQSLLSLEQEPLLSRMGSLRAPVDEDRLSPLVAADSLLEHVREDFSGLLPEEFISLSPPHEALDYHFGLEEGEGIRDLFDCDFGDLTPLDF

O=C(C(=O)c1ccccc1)c1ccccc1
active: [17] 42.8 µM
inactive: [1] | [2] | [3] | [4] | [5] | [6] | [7] | [8] | [9] | [10] | [11] | [12] | [13] | [14] | [15] | [16] | [18] | [19] | [20]

CC(C)(C)NC(=O)[C@@H]1CN(Cc2cccnc2)CCN1C[C@@H](O)C[C@@H](Cc1ccccc1)C(=O)N[C@H]1c2ccccc2C[C@H]1O
inactive: [1] | [2] | [3] | [4] | [5] | [6] | [7] | [8] | [9] | [10] | [11] | [12] | [13] | [14] | [15] | [16] | [18] | [19] | [20]
active: [17] 19.6 µM

CCO[Si](OCC)(OCC)c1ccccc1
active: [17] 50.9 µM
inactive: [1] | [2] | [3] | [4] | [5] | [6] | [7] | [8] | [9] | [10] | [11] | [12] | [13] | [14] | [15] | [16] | [18] | [19] | [20]

CN(C)CCC(c1ccc(Cl)cc1)c1ccccn1 (stereo not given)
active: [13] 125 µM
inactive: [1] | [2] | [3] | [4] | [5] | [6] | [7] | [8] | [9] | [10] | [11] | [12] | [14] | [15] | [16] | [17] | [18] | [19] | [20]

Brc1ccc(Oc2ccc(Br)cc2)cc1
inactive: [1] | [2] | [4] | [6] | [7] | [8] | [9] | [10] | [11] | [12] | [13] | [14] | [15] | [16] | [18] | [19] | [20]
active: [3] 40.4 µM | [5] 86.9 µM | [17] 27.3 µM

CC(O)(P(=O)(O)O)P(=O)(O)O
inactive: [1] | [2] | [3] | [4] | [5] | [6] | [7] | [8] | [9] | [10] | [11] | [12] | [13] | [14] | [15] | [16] | [17] | [18] | [19] | [20]

C[Si](C)(C)O[Si](C)(C)O[Si](C)(C)C
inactive: [1] | [2] | [3] | [4] | [5] | [6] | [7] | [8] | [9] | [10] | [11] | [12] | [13] | [14] | [15] | [16] | [17] | [18] | [19] | [20]

O=C(O)c1ccccc1C(=O)O
active: [17] 28.3 µM
inactive: [1] | [2] | [3] | [4] | [5] | [6] | [7] | [8] | [9] | [10] | [11] | [12] | [13] | [14] | [15] | [16] | [18] | [19] | [20]

CCC(C)C1N=C(C)C(C)S1 (stereo not given)
inactive: [1] | [2] | [3] | [4] | [5] | [6] | [7] | [8] | [9] | [10] | [11] | [12] | [13] | [14] | [15] | [16] | [18] | [19] | [20]
active: [17] 3.25 µM
